Laboratory results taken from the supplement of paper PMC6555819.

Legend:
Assay in all cases: PBM binding z-score (relative to random genomic background probes); higher = stronger binding; sequences stand for … in GC…GCGATTGACAGCGTAGAATGAAGG
[1] = test system: FXR:RXRa (NR concentration 270 nM, RXRa partner concentration 90 nM)
Summary of the method: (§1)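 Each nuclear receptor dimer, without ligand, was incubated for 1 h on custom Agilent 4×180K protein-binding microarrays. Binding was detected with antibodies against each partner (one per run), and scanned fluorescence was regression-normalized. The binding z-scores are referenced to random human genomic background probes.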

[2] = test system: LXRa:RXRa (NR concentration 270 nM, RXRa partner concentration 90 nM)
Summary of the method: as §1

[3] = test system: LXRa homodimer (NR concentration 270 nM)
Summary of the method: as §1

[4] = test system: LXRb:RXRa (NR concentration 270 nM, RXRa partner concentration 90 nM)
Summary of the method: as §1

[5] = test system: LXRb homodimer (NR concentration 270 nM)
Summary of the method: as §1

[6] = test system: PPARa:RXRa (NR concentration 270 nM, RXRa partner concentration 90 nM)
Summary of the method: as §1

[7] = test system: PPARg:RXRa (NR concentration 180 nM, RXRa partner concentration 90 nM)
Summary of the method: as §1

[8] = test system: PPARg:RXRa 270nM:90nM, anti-RXR (NR concentration 270 nM, RXRa partner concentration 90 nM)
Summary of the method: as §1

[9] = test system: PPARg:RXRa 30nM:10nM, anti-RXR (NR concentration 30 nM, RXRa partner concentration 10 nM)
Summary of the method: as §1

[10] = test system: PPARg:RXRa 90nM:30nM, anti-RXR (NR concentration 90 nM, RXRa partner concentration 30 nM)
Summary of the method: as §1

[11] = test system: PPARg:RXRa DBDmut IVT, anti-RXR (DBD mutation: RXRa K156A/R161A, NR concentration 270 nM, RXRa partner concentration 90 nM)
Summary of the method: as §1

[12] = test system: PPARg:RXRa IVT, anti-PPARg (NR concentration 270 nM, RXRa partner concentration 90 nM)
Summary of the method: as §1

[13] = test system: PPARg DBDmut:RXRa IVT, anti-PPARg (DBD mutation: PPARg1 K132A/R137A, NR concentration 270 nM, RXRa partner concentration 90 nM)
Summary of the method: as §1

[14] = test system: PPARg DBDmut IVT, anti-PPARg (DBD mutation: PPARg1 K132A/R137A, NR concentration 270 nM)
Summary of the method: as §1

[15] = test system: PPARg homodimer (NR concentration 180 nM)
Summary of the method: as §1

[16] = test system: PXR:RXRa (NR concentration 270 nM, RXRa partner concentration 90 nM)
Summary of the method: as §1

[17] = test system: PXR homodimer (NR concentration 270 nM)
Summary of the method: as §1

[18] = test system: RARa:RXR (NR concentration 270 nM, RXRa partner concentration 90 nM)
Summary of the method: as §1

[19] = test system: RARa homodimer (NR concentration 270 nM)
Summary of the method: as §1

[20] = test system: RARb:RXRa (NR concentration 270 nM, RXRa partner concentration 90 nM)
Summary of the method: as §1

Sequence	PBM binding z-score [1]	PBM binding z-score [2]	PBM binding z-score [3]	PBM binding z-score [4]	PBM binding z-score [5]	PBM binding z-score [6]	PBM binding z-score [7]	PBM binding z-score [8]	PBM binding z-score [9]	PBM binding z-score [10]	PBM binding z-score [11]	PBM binding z-score [12]	PBM binding z-score [13]	PBM binding z-score [14]	PBM binding z-score [15]	PBM binding z-score [16]	PBM binding z-score [17]	PBM binding z-score [18]	PBM binding z-score [19]	PBM binding z-score [20]
CCGACTGTGGCATAAGGTTACCATAAGCCAGCCC	0.578	2.4	0.142	1.07	-0.834	1.36	0.99	1.57	-0.0445	0.844	1.12	0.305	-0.617	-0.541	0.621	0.365	0.018	0.961	0.166	0.964
GCAGACAGGTGAAACGCAGGTGACTCAGGGTGGC	0.0191	0.00841	-0.506	-0.401	-1.12	1.18	0.635	0.413	-0.264	-0.0702	0.661	1.27	-0.57	-0.659	-0.182	0.074	-0.467	0.675	-0.193	1.01
CCGACAGGGGCAAAGGTTACCATACTCAGTACGA	2.65	2.32	-0.14	2.73	-0.622	4.74	7.39	7.14	5.17	7.95	0.215	3.27	-0.209	-0.953	1.78	3.35	-0.101	5.32	-0.576	2.89
CTCGAAAGGTCGGTTGAGGTGAGTGTACGGATAA	2.54	2.08	-0.0781	1.51	-0.0633	2.67	0.33	1.27	0.405	0.48	0.169	1.3	0.72	-0.675	1.07	3.54	0.527	3.02	0.735	3.07
TCTTGTAGATCAACGGTTAAGAAAGCCGAAGCCT	0.513	0.28	-0.0283	0.131	-0.0358	1.14	0.464	2.61	3.23	3.03	1.73	0.568	0.699	0.541	0.0861	0.292	-0.149	0.701	0.15	0.235
CGAACGGGGGCATGAGTTGATAGCAAATGCCGAT	3.26	2.81	0.42	4.42	6.73	3.99	2.63	4.68	2.82	3.84	3.7	5.31	8.66	10	2.78	3.06	1.34	2.78	0.977	2.79
ATCTCTAGGTAAAGTCCAGTGAAAGATCGATAGA	0.403	0.465	0.0712	-0.241	1.11	0.175	0.232	0.48	0.421	0.165	2.45	1.54	1.13	0.971	0.584	-0.13	0.187	-0.113	0.971	0.414
CCTATTAGTTGACCATAAGGGCACCCGAAGCTCG	0.765	0.567	0.422	0.491	0.755	0.457	0.534	0.375	0.138	0.172	-0.198	0.504	0.132	0.825	1.88	0.521	0.781	0.981	1.56	1.2
GCGGCTGGGGCAAAGCAGGTTACCATAAGGTTGG	0.63	0.104	-0.673	0.159	-0.912	0.636	0.139	-0.304	-0.825	-0.577	0.344	0.597	-2.01	-1.49	-0.191	0.338	-0.584	0.776	-1.18	1.07
CATACAGGGTCAGTTAGGCCAGAGTAGGGACGGC	3.37	2.29	-0.0109	1.79	0.655	3.36	2.24	1.92	0.738	1.41	0.861	2.08	1	0.259	2.09	1.55	0.258	2.17	0.791	3.67
TATACAGGGTCAAAGGCCAGTGTACGAATGTCGA	6.89	6.1	2.61	4.74	2.33	6.22	8.3	7.38	4.93	7.23	1.89	5.07	2.16	0.623	2.38	4.13	0.622	5.66	0.468	4.57
CAAACTAGGTCGCGAAAGGTCAAAGTCGAATGAC	6.26	6.45	5.69	5.96	1.92	6.03	7.96	6.66	4.55	6.34	6.96	7.13	1.26	1.98	3.65	6.52	2.13	6.77	2.38	5.01
ATCTTTAGGTAACAAGTTCAGTGAAAGAGAGGAC	1.21	1.09	0.889	1.08	1.44	1.41	0.762	1.44	0.49	0.949	2.13	1.75	1.64	1.45	1.33	1.95	1.87	1.32	1.15	1.85
CCTACTGGGCCAAAGGTCACTGATTCCAATGCTC	4.23	4.62	2.37	4.72	0.63	6.39	12.2	10.6	10.2	11.6	5.75	7.12	0.0303	-0.418	3.54	5.27	1.1	6.62	1.82	4.56
GCTGCTAGGTCAACTGATGTTCAGCTAAAGCTCG	4.01	2.78	0.062	1.95	0.048	3.71	2.89	3.07	0.613	1.86	4.93	4.11	-0.364	-1.06	1.1	1.64	-0.723	2.27	-0.512	4.32
CAAACTAGGTCACGACAGGTCAAAGTCGAATGAC	6.86	7.66	5.39	6.7	0.955	6.08	9.79	7.85	6.54	8.02	8.69	9.13	4.46	5.24	4.07	6.3	0.87	6.14	1.65	5.04
CGTCCAAGGTCAAAGGTTAGTGAAGAGATGACGG	7.74	5.92	1.42	5.09	1.54	6.47	8.94	7.84	7.41	8.3	3.36	4.86	2.1	1.08	6	6.05	1.47	7.8	1.93	5.22
CCGACTGCGGCAAAGGTTACCATACTCAGTACGA	0.819	1.26	0.087	1.73	-0.464	2.59	2.8	4.2	2.28	4.38	0.233	0.732	0.0182	0.245	0.843	1.61	-0.16	2.57	0.118	1.82
TCGAGTAGGTTACCAATGGGGCAGTCAGCTTTCT	0.254	0.465	-0.934	0.266	-0.413	1.05	0.211	1.04	1.06	0.984	3.11	2.43	-0.721	-1.01	-0.432	-0.103	-1.34	0.0626	-1.21	0.908
